About 79,000 compounds went through this panel and 15% of them were active in at least one assay; those are over-represented in the sample as a whole. Activity calls are given as the source filed them. No stated cut-off is given here; in the data, active means growth inhibition above about 70%; inactive means the rest.
Columns and labels:
[1] = NCI Yeast Anticancer Drug Screen. Data for the rad50 strain (AID 155);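 further: 0% = growth of vehicle-only cultures of the same strain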; details: S. cerevisiae rad50 strain growth inhibition, stronger effect = higher value
Summary of the method: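 Relative growth inhibition (compound vs vehicle) was measured in yeast with a defined repair-gene alteration.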

[2] = NCI Yeast Anticancer Drug Screen. Data for the mec2-1 strain (AID 157); details: S. cerevisiae mec2-1 strain, stronger effect = higher value
Summary of the method: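 Each compound was tested on mec2-1 yeast, a strain altered in DNA damage repair or cell cycle control. Growth inhibition is reported relative to vehicle.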

[3] = NCI Yeast Anticancer Drug Screen. Data for the sgs1 mgt1 strain (AID 161);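 further: 0% = growth of cultures given vehicle only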; details: S. cerevisiae sgs1 mgt1 strain, stronger effect = higher value
Summary of the method: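 Inhibition of yeast growth, normalised to vehicle-treated controls, is reported for a strain bearing genetic alterations in DNA damage repair.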

[4] = NCI Yeast Anticancer Drug Screen. Data for the cln2 rad14 strain (AID 165);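 further: 0% = growth equal to vehicle treated cultures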; details: S. cerevisiae cln2 rad14 strain, stronger effect = higher value
Summary of the method: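 Test compounds were added to cln2 rad14 yeast cultures; inhibition of growth was then determined by comparison with vehicle treatment.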

[5] = NCI Yeast Anticancer Drug Screen. Data for the bub3 strain (AID 167); details: S. cerevisiae bub3 mutant strain, stronger effect = higher value
Summary of the method: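 Screening used yeast with an engineered genetic alteration affecting cell cycle control. Compound-exposed cultures were compared with vehicle cultures, and reduced growth was taken as inhibition.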

[6] = NCI Yeast Anticancer Drug Screen. Data for the mlh1 rad18 strain (AID 175); details: S. cerevisiae mlh1 rad18 strain growth inhibition, stronger effect = higher value
Summary of the method: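 Inhibition values reflect reduced growth of mutant yeast versus vehicle-treated controls following compound exposure; the mutations affect DNA damage repair.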

[7] = at 5.0 µM (retest, dose inferred, filed as 0.5)
[8] = at 50.0 µM (retest, dose inferred, filed as 5.0)

Measured: growth inhibition

CCCCC1C(=O)N2c3ccccc3-c3ccccc3N2C1=O
inactive: [1]; [7] -5% | [1]; [8] 30% | [1]; at 50.0 µM 65.5% | [2]; [7] 4% | [2]; [8] 33% | [2]; at 50.0 µM 6.8% | [3]; [7] -3% | [3]; [8] 23% | [3]; at 50.0 µM 43.2% | [4]; [7] -4% | [4]; [8] 8% | [4]; at 50.0 µM 14.8% | [5]; [7] 6% | [5]; [8] 10% | [5]; at 50.0 µM 17.4% | [6]; [7] 0% | [6]; [8] 34% | [6]; at 50.0 µM 35%

Nc1ncnc2nc(SCCO)[nH]c12
inactive: [1]; [7] -1% | [1]; [8] -2% | [1]; at 50.0 µM 9.4% | [2]; [7] 4% | [2]; [8] 0% | [2]; at 50.0 µM -4.9% | [3]; [7] -1% | [3]; [8] -4% | [3]; at 50.0 µM 12.9% | [4]; [7] 0% | [4]; [8] -5% | [4]; at 50.0 µM 31.4% | [5]; [7] 3% | [5]; [8] -2% | [5]; at 50.0 µM 9.15% | [6]; [7] -2% | [6]; [8] -3% | [6]; at 50.0 µM 39.1%

COc1cc2c(c(C)c1O)[C@H]1COc3ccccc3[C@H]1O2
active: [1]; at 50.0 µM 75.2% | [2]; at 50.0 µM 77.8% | [3]; at 50.0 µM 89.9% | [5]; at 50.0 µM 83.9%
inactive: [1]; [7] -24% | [1]; [8] -9% | [2]; [7] -38% | [2]; [8] -9% | [3]; [7] 17% | [3]; [8] 13% | [4]; [7] 10% | [4]; [8] 11% | [4]; at 50.0 µM 57% | [5]; [7] 10% | [5]; [8] 61% | [6]; [7] -22% | [6]; [8] 10% | [6]; at 50.0 µM 65.5%

CC12CCC(=O)C=C1CCC1C2C(O)CC2(C)C(c3csc(N)n3)CCC12 (configuration not stated)
inactive: [1]; [7] 58% | [2]; [7] 17% | [3]; [7] 49% | [4]; [7] 23% | [5]; [7] 27% | [6]; [7] 38%
active: [1]; [8] 98% | [1]; at 50.0 µM 98.8% | [2]; [8] 98% | [2]; at 50.0 µM 96.8% | [3]; [8] 97% | [3]; at 50.0 µM 98% | [4]; [8] 90% | [4]; at 50.0 µM 94.5% | [5]; [8] 97% | [5]; at 50.0 µM 96.8% | [6]; [8] 96% | [6]; at 50.0 µM 96%

COC1OC(CO)C(O)C(OC(=O)c2ccc([N+](=O)[O-])cc2)C1OS(=O)(=O)c1ccc(C)cc1 (configuration not stated)
inactive: [1]; [7] 2% | [1]; [8] 0% | [1]; at 50.0 µM 31.8% | [2]; [7] -1% | [2]; [8] 7% | [2]; at 50.0 µM -0.1% | [3]; [7] -1% | [3]; [8] 0% | [3]; at 50.0 µM 18.7% | [4]; [7] -1% | [4]; [8] -1% | [4]; at 50.0 µM -2.5% | [5]; [7] 2% | [5]; [8] -2% | [5]; at 50.0 µM -0.2% | [6]; [7] 27% | [6]; [8] 7% | [6]; at 50.0 µM 10.6%

CCOc1ccc(/C=C\c2ccnc3ccccc23)cc1OCC
active: [1]; [8] 97% | [1]; at 50.0 µM 98.3% | [2]; [8] 99% | [2]; at 50.0 µM 97% | [3]; [8] 99% | [4]; [8] 99% | [4]; at 50.0 µM 98.2% | [5]; [8] 99% | [5]; at 50.0 µM 97.3% | [6]; [8] 98% | [6]; at 50.0 µM 96.3%
inactive: [1]; [7] -5% | [2]; [7] -1% | [3]; [7] 1% | [3]; at 50.0 µM 50.9% | [4]; [7] -3% | [5]; [7] 5% | [6]; [7] -13%

CC(/C=C/c1cccc(C)c1)=N\NC(N)=S
active: [3]; at 50.0 µM 86.2% | [5]; at 50.0 µM 81.1% | [6]; at 50.0 µM 80.5%
inactive: [1]; [7] 14% | [1]; [8] 41% | [1]; at 50.0 µM 30.4% | [2]; [7] 12% | [2]; [8] 38% | [2]; at 50.0 µM 53.4% | [3]; [7] 16% | [3]; [8] 34% | [4]; [7] 1% | [4]; [8] 11% | [4]; at 50.0 µM 38.6% | [5]; [7] 20% | [5]; [8] 26% | [6]; [7] 23% | [6]; [8] 38%

N/C(CC(=O)NOC(=O)c1ccccc1)=N/OC(=O)c1ccccc1
active: [1]; [8] 99% | [1]; at 50.0 µM 99% | [2]; [8] 99% | [2]; at 50.0 µM 99.5% | [3]; at 50.0 µM 99.5% | [4]; [8] 100% | [4]; at 50.0 µM 99% | [5]; [8] 99% | [5]; at 50.0 µM 99.2% | [6]; [8] 99% | [6]; at 50.0 µM 99.2%
inactive: [1]; [7] 55% | [2]; [7] 19% | [3]; [7] 54% | [3]; [8] 62% | [4]; [7] 6% | [5]; [7] -6% | [6]; [7] 27%

O=C1Oc2ccccc2C(=O)/C1=C/N1C(=O)/C(=C/c2ccc3c(c2)OCO3)SC1=S
active: [1]; [8] 76% | [2]; [8] 78% | [3]; at 50.0 µM 80.2% | [4]; [8] 82% | [4]; at 50.0 µM 70.5% | [6]; [8] 77%
inactive: [1]; [7] 7% | [1]; at 50.0 µM 60.9% | [2]; [7] -7% | [2]; at 50.0 µM 47.8% | [3]; [7] 4% | [3]; [8] 66% | [4]; [7] -13% | [5]; [7] 31% | [5]; [8] 30% | [5]; at 50.0 µM 66.3% | [6]; [7] -4% | [6]; at 50.0 µM 44.3%

Source: PubChem BioAssay (NCI)
